Results from PubChem BioAssay AID2108 (National Center for Advancing Translational Sciences (NCATS), 2009).
Results filed as inconclusive are left out. Calls come from the whole dose curve; as a rule, active = well fitted curve in the direction sought with a large enough effect; inconclusive = small, poorly fitted or top-dose-only effect, or effect the other way, or another doubt; inactive = no such curve, though single readings can be large or run the other way.

The compounds below were run against Alpha-galactosidase A (Homo sapiens) (UniProt P06280) (assay: Confirmation of Inhibitors of Human alpha-Galactosidase Using Spleen Homogenate). Details: alpha-galactosidase enzyme activity; series mostly up to 56.2 µM; activity change: at the top concentration.
Alpha-galactosidase A (Homo sapiens), sequence (P06280 32-429 limits assumed): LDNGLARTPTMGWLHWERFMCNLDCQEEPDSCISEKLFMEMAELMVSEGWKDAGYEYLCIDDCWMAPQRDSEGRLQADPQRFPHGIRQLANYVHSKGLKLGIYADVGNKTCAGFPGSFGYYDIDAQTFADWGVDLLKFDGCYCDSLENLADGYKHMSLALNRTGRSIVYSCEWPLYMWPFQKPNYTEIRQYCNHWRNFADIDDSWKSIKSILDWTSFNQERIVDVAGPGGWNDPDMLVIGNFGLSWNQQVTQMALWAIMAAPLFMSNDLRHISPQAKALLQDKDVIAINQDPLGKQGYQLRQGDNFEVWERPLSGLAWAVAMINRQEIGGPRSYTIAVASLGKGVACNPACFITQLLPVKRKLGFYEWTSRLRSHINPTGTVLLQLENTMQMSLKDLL
Source text: NIH Chemical Genomics Center [NCGC]
NIH Molecular Libraries Probe Production Centers Network [MLPCN]
Assay Submitter (PI): Wei Zheng
Alpha-galactosidase is a homodimeric glycoprotein that hydrolyzes the terminal alpha-galactosyl moieties from glycolipids and glycoproteins. Deficiency of this enzyme results in Fabry Disease with progressive accumulation of globotriaosylceramide and other glycosphingolipids in vascular endothelial cells that causes renal failure, myocardial infarction and stroke, and premature death in patients. It has been reported that the improper folding and trafficking of alpha-galactosidase resulting from genetic mutations may account for a significant number of Fabry patients. […] We optimized this alpha-galactosidase assay in 1536-well plate format for identification of novel small molecule inhibitors or activators with structures other than the sugar analogs in order to develop new pharmacological chaperones. In particular, this assay is directed towards discovering compounds active in more natural setting, tissue homogenate, that may have been missed by screens of the purified enzyme under more stringent conditions. This assay attempted to confirm hits from the primary screening.
NCGC Assay Protocol Summary:
This is a fluorogenic enzyme assay with 4-methylumbelliferyl-alpha-D-galactopyranoside as the substrate and human spleen homogenate containing alpha-galactosidase as the enzyme preparation. Upon hydrolysis of this fluorogenic substrate, the resulting product, 4-methylumbelliferone (which excites at 365 nm and emits at 440 nm) can be detected by a fluorescence plate reader. Data were normalized to the controls for basal activity (without enzyme) and 100% activity (with enzyme). The AC50 values were determined from concentration-response data modeled with the standard Hill equation.
Assay buffer: 50 mM citric acid (titrated with potassium phosphate to pH 5.0), 0.01% Tween-20 (pH 5.0 is an optimal condition for this enzyme assay)
1536-well assay protocol for the alpha-galactosidase from human spleen homogenate:
(1) Add 2 ul/well spleen homogenate (1 ug)
(2) Add 23 nL compounds in DMSO solution. The final titration was 0.5 nM to 58 uM.
(3) Add 2 ul of substrate (1 mM final)
(4) Incubate at 37C for 40 min
(5) Add 2 ul stop solution (1M NaOH and 1M Glycine mixture, pH 10)
(6) Detect the assay plate in a ViewLux plate reader (PerkinElmer) with Ex=365 nm and Em=440nm.
Keywords: Alpha-galactosidase, Fabry Disease, pharmacological chaperone, chaperone therapy, high throughput screening, alpha- galactosidase inhibitor, MLSMR, MLSCN, NIH Roadmap, qHTS and NCGC
Note: 0% is about no effect.

Activity change, inactive:
O=C(COC(=O)c1ccccc1Br)NCCc1ccc(F)cc1 -1.68% [at 23.6 µM], OCC(O)C1OC(Nc2ccc(Cl)cc2)C(O)C1O (stereo not given) -3.1%, Cc1ccc(-c2nc3ncccn3c2Nc2ccc3c(c2)OCO3)o1 -5.26%, C(=C/c1nccc2c1[nH]c1ccccc12)/c1ccc2c(c1)OCO2 23.5%, CCNc1ccc(C2(O)C(=O)c3ccccc3C2=O)cc1 -1.5%, O=C(NCCCN1CCOCC1)c1cccs1 -1.58% [at 23.6 µM], O=C(Cc1ncc(C(F)(F)F)cc1Cl)NCCc1ccccc1 7.47% [at 23.6 µM], O=S(=O)(c1ccc2nc(-c3ccco3)c(-c3ccco3)nc2c1)N1CCOCC1 4.72%, CN(C)N=C1c2cc(S(=O)(=O)N3CCOCC3)ccc2-c2ccc(S(=O)(=O)N3CCOCC3)cc21 9.04%, O=C(Nc1ccccc1)C1CCN(S(=O)(=O)c2ccccc2)CC1 11.6%, O=C(CC(c1ccccc1)c1cc(Br)ccc1O)NCCN1CCOCC1 (stereo not given) 5.29% [at 23.6 µM], Cc1ccccc1NC(=O)CC1c2ccccc2CC(C)(C)N1C (stereo not given) -2.65%, Cc1ccc(S(=O)(=O)N2CCN(C(=O)N(c3ccccc3)c3ccccc3)CC2)cc1 7.46%, CC1=CC(=C2C=CC(=O)C=C2)C=C(C)N1C -1.91% [at 23.6 µM], O=c1oc2ccccc2cc1-c1nc2c(s1)CCc1ccccc1-2 3.53%, Cc1ccc(/C=N\Nc2nc3ccc(Cl)cc3[nH]2)o1 -0.392%, CCN(CC)c1ccc(/C=N/NC(=O)C(O)c2ccccc2)cc1 (stereo not given) -3.15% [at 23.6 µM], Cc1ccc(-c2cc(C(=O)N/N=C/c3c(C)nn(-c4ccccc4)c3C)n[nH]2)s1 2.27%, N#CCCN1CCN(S(=O)(=O)c2ccc(S(=O)(=O)N3CCOCC3)cc2)CC1 6.75%, O=S(=O)(c1ccccc1)N1CCNCC1 12.7%, CCc1sc(-c2cc3ccc(O)cc3oc2=O)nc1-c1ccccc1 3.17%, COC(=O)c1c(NC(=O)Cn2nc(C(F)F)cc2C(F)F)sc(C)c1C 4.67% [at 23.6 µM], O=c1ccc2cc(O)c(O)cc2o1 5.16%, O=C(CSc1ccccc1)Nc1nnc(/C=C/c2ccccc2)s1 20%, Cc1ccccc1S(=O)(=O)N1CCOCC1 3.91%, O=C1CC(N2CCN(c3cccc(C(F)(F)F)c3)CC2)C(=O)N1c1ccc(F)cc1 (stereo not given) -6.67% [at 23.6 µM], COc1ccccc1NCC(=O)n1nc(C)cc1C -2.77%, C[C@H](NC(=O)/C(C#N)=C/c1ccc(O)c(O)c1)c1ccccc1 3.29%, COc1cc(/C=C/c2ccc3ccccc3n2)cc(OC)c1O -0.216%, CN1CCN(S(=O)(=O)c2ccccc2)CC1 10.6%, Cc1sc(-c2cc3cc(Br)ccc3oc2=O)nc1-c1ccccc1 17.2%, Fc1ccc(CNc2ccc(N3CCN(Cc4ccccc4)CC3)cc2)cc1 -2.51%, COc1ccc(-n2cc(CNCCc3ncc(C)[nH]3)c(-c3ccccc3Cl)n2)cc1 -2.96%, O=S(=O)(c1ccc(F)cc1)N1CCOCC1 2.82%, Cc1ccc(S(=O)(=O)N(C)C)cc1NC(=O)COC(=O)Cc1ccc(Br)cc1 2.93%, O=C(/C=C/c1ccc(O)c(O)c1)c1ccc(O[C@@H]2O[C@H](CO)[C@@H](O)[C@H](O)[C@H]2O)c(O)c1O -9.67%, O=C(O)Cc1sc(-c2cc3ccccc3oc2=O)nc1-c1ccc(Br)cc1 3.08%, O=C(c1ccccc1)N1CCN(C(=O)c2ccccc2)CC1 10.9%, Cc1ccc(CCNC(=O)CNC(=S)N(Cc2ccccc2)Cc2cccnc2)cc1 4.95%, Cc1ccc(S(=O)(=O)N2CCN(C(=O)CSc3nc4ccccc4c(=O)[nH]3)CC2)c(C)c1 1.9%
